High-throughput results (PubChem BioAssay)
A selection: hits, their analogues and other compounds. The true share with any hit is near 19%.
Cycloheximide cs: affects cycloheximide protein synthesis inhibition readout, counter-screen; cell reporter, cycloheximide protein synthesis inhibition counterscreen; max response, %; 12% of 300,000 active; AID 2314; in the data active = max response mostly above about 13%, no sharp cut-off; inactive = mostly below about 14%; note: read at 38.3 µM for the half of the compounds with a filed dose; 0% is about no effect
AMA1-RON2 inh: inhibitors of Plasmodium falciparum AMA1-RON2 interaction; 0.2% of 360,000 active; Potency, µM (titrated, usually from 58.2 µM), inactives show at the highest dose activity change, negative = inhibition, usual class: inhibitors; AlphaScreen AMA1-biotinylated RON2 peptide binding; AID 720542;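 note: potency is the fitted concentration of half-maximal effect; 0% = vehicle wells and -100% = peptide control; nearly all actives have a fitted effect of over 45% in size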
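AMA1 (3D7) with his tag at 25 nM final met compounds first, then biotinylated RON2 peptide at 25 nM; detection used donor plus acceptor beads, 10 µg/mL apiece, read by AlphaScreen after 30 min at room temperature.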
Pf growth 48h: P. falciparum growth inhibition at 48 hours (one generation) | P. falciparum luciferase growth in erythrocytes, 48 h | Potency, µM (series often up to 28.7 µM), for inactives: top-dose activity change, negative = inhibition, usual class: inhibitors | 5.9% of 310,000 active | AID 504832; note: potency is the fitted concentration of half-maximal effect; % is set by controls: 0 for no effect and ±100 for the full control effect
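Cell-based growth assay: transgenic P. falciparum expressing firefly luciferase, cultured in red cells within RPMI 1640 containing 0.5% w/v Albumax, 24 mM bicarbonate and gentamycin. A drop in luciferase activity indicates inhibition.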
SARS PLpro yeast: blocks SARS-CoV papain-like protease in a yeast assay | 0.19% of 330,000 active | S. cerevisiae expressing SARS-CoV PLpro, growth rescue | Potency, µM (doses to about 32.9 µM), for inactives: at the highest dose activity, positive = growth rescue, actives largely listed as activators | AID 485353; calls by dose curve; note: potency is the fitted concentration of half-maximal effect; 0% is about no effect; nearly all actives have a fitted effect of over 55% in size
Shiga toxin inh: inhibitors of Shiga toxin in Vero cells; inhibition, % at 38.7 µM; 9.2% of 290,000 active; Vero cells, Shiga toxin protein synthesis inhibition reporter; in the data active = inhibition mostly above about 28%, no sharp cut-off; inactive = mostly below about 43%; note: 0% is about no effect
Pf growth 96h: inhibits malaria parasite growth, 96 h; P. falciparum luciferase reporter growth, 96 h; Potency, µM (highest dose often 28.7 µM), without a hit: top-dose activity change, negative = inhibition, usual class: inhibitors; AID 504834; 6.9% of 320,000 active; note: potency is the fitted concentration of half-maximal effect; % is set by controls: 0 for no effect and ±100 for the full control effect
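Luminescence readout: decreased luciferase signal marks inhibited growth of reporter-expressing P. falciparum in infected red cells (2% hematocrit, 0.05% parasitemia final), exposed to compound two generations (96 h, 37 C, 5% CO2).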
* hit, by the source's call; [ ] = another dose, or the depositor's remark. Unless noted, calls come from the whole dose curve; as a rule, active = well fitted curve in the direction sought with a large enough effect; inconclusive = small, poorly fitted or top-dose-only effect, or another doubt; inactive = no such curve, though single readings can be large; an effect the other way counts as inactive or inconclusive.

For CCN(C(=O)CN1C(=O)COc2ccc(S(=O)(=O)N3CCCCCC3)cc21)c1cccc(C)c1 the results were Cycloheximide cs 2, AMA1-RON2 inh -7%, Pf growth 48h 3.3µM*, SARS PLpro yeast 1%, Shiga toxin inh -2 and Pf growth 96h inconclusive.
For COc1ccc(C2(c3ccc(OC)cc3)NC(=O)N(CC(=O)Nc3ccccc3)C2=O)cc1 the results were Cycloheximide cs -1, AMA1-RON2 inh 1%, Pf growth 48h inconclusive, SARS PLpro yeast 1%, Shiga toxin inh -8 and Pf growth 96h inconclusive.
`CCCc1c(O)nc(SCCN(CC)CC)n(C(=O)c2ccccc2)c1=O` gave Cycloheximide cs -2, AMA1-RON2 inh 0%, Pf growth 48h inconclusive, SARS PLpro yeast 3%, Shiga toxin inh -8 and Pf growth 96h 13µM*.
`CCc1nc2oc3ccccc3c(=O)c2c(=O)n1-c1ccccc1` gave Cycloheximide cs 44*, AMA1-RON2 inh 31%, Pf growth 48h 205%, SARS PLpro yeast -11% and Shiga toxin inh 65*.
`Cc1ccc([C@H]2N[C@]3(CCCN(Cc4ccc(F)cc4)C3=O)[C@H]3C(=O)N(C)C(=O)[C@@H]23)cc1` gave AMA1-RON2 inh -16%.
`Cc1cc(C)cc(OCC(=O)N/N=C/c2ccc([N+](=O)[O-])o2)c1` gave Cycloheximide cs 24, AMA1-RON2 inh 6%, Pf growth 48h 9.3µM*, SARS PLpro yeast 1%, Shiga toxin inh 32 and Pf growth 96h 31%.
For COc1cccc(OC)c1C(=O)Nc1ccccc1C(=O)N1CCCC1 the results were Cycloheximide cs 1, AMA1-RON2 inh -3%, Pf growth 48h 24%, SARS PLpro yeast 0%, Shiga toxin inh -16 and Pf growth 96h -1%.
`CC(CCc1ccccc1)NCC(O)COc1ccccc1` (stereo not drawn) gave Cycloheximide cs -1, AMA1-RON2 inh -4%, Pf growth 48h 5.2µM*, SARS PLpro yeast 0%, Shiga toxin inh -11 and Pf growth 96h inconclusive.
`CCOC(=O)C1=C(N)OC2=C(C(=O)CCC2)C12C(=O)N(CC(N)=O)c1ccccc12` (stereo not drawn) gave Cycloheximide cs 1, AMA1-RON2 inh -2%, Pf growth 48h 43%, SARS PLpro yeast 0%, Shiga toxin inh -9 and Pf growth 96h 6.6µM*.
O=C(c1ccc(CS(=O)(=O)c2ccc(Br)cc2)o1)N1CCN(c2ncccn2)CC1 was read as Cycloheximide cs -1, AMA1-RON2 inh -8%, SARS PLpro yeast -5%, Shiga toxin inh -7 and Pf growth 96h 1.9µM*.
`Cc1cc(C)n(CC(=O)NNC(=O)c2ccc(S(C)(=O)=O)cc2)n1` gave AMA1-RON2 inh 26% and SARS PLpro yeast 5%.
COc1cc(NC(=O)CSc2nnc3n2C(C)(C)Cc2ccccc2-3)cc(OC)c1 was read as Cycloheximide cs -1, AMA1-RON2 inh 0%, Pf growth 48h inconclusive, SARS PLpro yeast 6%, Shiga toxin inh -4 and Pf growth 96h 4.1µM*.
`Cc1ccc(C(=O)COC(=O)c2cccc(NC(=O)c3ccc([N+](=O)[O-])cc3[N+](=O)[O-])c2)cc1` gave Cycloheximide cs 36*, AMA1-RON2 inh 19%, Pf growth 48h -64%, SARS PLpro yeast 4%, Shiga toxin inh 136* and Pf growth 96h 195%.
For CCOc1ccc(C(=O)Nc2cc(C)on2)cc1 the results were Cycloheximide cs 31*, AMA1-RON2 inh 2%, Pf growth 48h 22%, SARS PLpro yeast 5%, Shiga toxin inh 73* and Pf growth 96h 2%.
Cc1cccc(OCCC(=O)Nc2ccc(C)c(S(=O)(=O)N3CCOCC3)c2)c1 was read as AMA1-RON2 inh 12% and SARS PLpro yeast -1%.
For NC(=O)N/N=C/C=C/c1ccc(F)cc1 the results were Cycloheximide cs 2, AMA1-RON2 inh -10%, Pf growth 48h inconclusive, SARS PLpro yeast -1%, Shiga toxin inh -3 and Pf growth 96h 42%.
Cn1c(=O)[nH]c2c(cnn2C)c1=O was read as AMA1-RON2 inh 3%.
Nc1ccc(C(=O)N/N=C\c2cc(N=Nc3cccc4ccccc34)ccc2O)cc1 was read as Cycloheximide cs 18*, AMA1-RON2 inh 32%, Pf growth 48h 2.9µM*, SARS PLpro yeast -3%, Shiga toxin inh 30 and Pf growth 96h 3%.
Screening COc1cc(/C=N/Nc2nc(C)cc(C)n2)cc(OC)c1OC returned Cycloheximide cs 4, AMA1-RON2 inh 47%, Pf growth 48h -9%, SARS PLpro yeast 3%, Shiga toxin inh 22 and Pf growth 96h inconclusive.
`CC/C(=N\N1CCCCCC1)c1c(O)n(-c2ccc(C)cc2)c(=O)[nH]c1=O` gave Cycloheximide cs 18*, AMA1-RON2 inh -11%[2.32 µM], Pf growth 48h inconclusive, SARS PLpro yeast -14%, Shiga toxin inh -5 and Pf growth 96h 2.1µM*.
COc1ccc(/C=C/C(=O)Nc2ccccc2)cc1S(=O)(=O)N1CCOCC1 was read as Cycloheximide cs 11*, AMA1-RON2 inh -1%, Pf growth 48h inconclusive, SARS PLpro yeast -1%, Shiga toxin inh 17 and Pf growth 96h inconclusive.
`O=C(NCc1ccccc1Cl)NCc1ccccc1Cl` gave Cycloheximide cs 1, AMA1-RON2 inh -3%, Pf growth 48h 75%, SARS PLpro yeast -1%, Shiga toxin inh -3 and Pf growth 96h 146%.
Screening Cn1nnnc1SCC(=O)NCc1cccs1 returned Cycloheximide cs -3, AMA1-RON2 inh 4%, Pf growth 48h -3%, SARS PLpro yeast 13%, Shiga toxin inh 11 and Pf growth 96h -23%.
Cc1cc(C(F)(F)F)nn1CC(=O)NCc1ccccc1 was read as Cycloheximide cs -7, AMA1-RON2 inh 5%, SARS PLpro yeast -11%, Shiga toxin inh -15 and Pf growth 96h 7.4µM*.
O=C(NC(Nc1nc2ccc([N+](=O)[O-])cc2s1)(C(F)(F)F)C(F)(F)F)c1cccnc1 was read as Cycloheximide cs 7, AMA1-RON2 inh 4%, Pf growth 48h 7.4µM*, SARS PLpro yeast -24%, Shiga toxin inh -7 and Pf growth 96h inconclusive.
For COc1ccc(CNc2ncccn2)cc1OC the results were Cycloheximide cs 6, AMA1-RON2 inh 23%, Pf growth 48h 22%, SARS PLpro yeast 1%, Shiga toxin inh 10 and Pf growth 96h 33%.
For O=C(c1ccccc1)N1CCN(C(=O)c2nn3c(C(F)(F)F)cc(-c4ccccc4)nc3c2Br)CC1 the results were Cycloheximide cs 5, AMA1-RON2 inh -2%, Pf growth 48h 8.3µM*, SARS PLpro yeast 1%, Shiga toxin inh -4 and Pf growth 96h 21%.
O=C(Nc1ccc(OC(=O)c2ccccc2)c(-c2nc3ccccc3s2)c1)c1ccccc1 was read as Cycloheximide cs -2, AMA1-RON2 inh -5%, Pf growth 48h 33%, SARS PLpro yeast 1%, Shiga toxin inh 12 and Pf growth 96h 24%.
